Activity calls are given as the source filed them.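 How the source made its calls, unless noted: active means visual image review flags a hit and inhibition of aggregation exceeds 20%; inconclusive means visual hit but inhibition at or below 20%; inactive means no hit on visual image review.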

One assay in a line: inhibitors of TNFa-induced NFkB p65 translocation, primary screen, imaging, HUVEC, MLSMR starter and 10KST1 sets (AID 438;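 active means inhibition above 20% together with a positive visual image hit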;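 further: compound added about 3h40 before a 20 min TNFalpha stimulation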;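 on inhibition: signal is the nuclear over cytoplasmic p65 intensity ratio per well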). Particulars: HUVEC TNFa-induced p65 nuclear translocation; cell count: measured here: nuclei count (cytotoxicity indicator), at 2.08 µM unless noted; inhibition: at 2 µM, stronger effect = higher value unless noted.
Usually inhibition stands for the drop in the measured response relative to a control, in per cent. With `O=c1[nH]c(=O)n(-c2ccc(F)cc2)c(O)c1C=Nc1ccccc1N1CCCC1`, the inhibition is -0.3% (inactive) and the cell count amounted to 459.
Consider `O=C(c1sc2ccccc2c1Cl)N1CCC2(CC1)OCCO2`, for which the inhibition was 2.5% (inactive) and the cell count amounted to 388.
The corresponding values for `CCn1c(C)c(C(=O)O)c2cc(OC)ccc21` are 3.5% (inactive) and 617.
The corresponding values for `Cc1cc(C)c(C(=O)CN2CCOCC2)c(C)c1` are 7.3% (inactive) and 408.
The corresponding values for `COC(=NC1CCCC1)C(O)c1c[nH]c2ccccc12` (stereo not given) are 9.7% (inactive) and 602.
Take `CN1C(=O)C(Cc2cccc3ccccc23)C(=O)N(C)C1=O`: the cell count amounted to 393 and the inhibition was 6.3% (inactive).
The corresponding values for `CCCCn1c(C)c(C(=O)OCC)c2c(CN3CCOCC3)c(O)ccc21` are 702 and 0.6% (inactive).
For `CN1C(=O)N(C)C(=O)C2(Cc3ccccc3N3CCOCC32)C1=O` (stereo not given) the same measures were 547 and -5.7% (inactive).
For `CCOc1cccc(N2C(=O)CC(=O)NC2=O)c1` the same measures were 351 and -3.3% (inactive).
With `Nc1ccnn1C1CCNCC1`, the cell count came to 285 and the inhibition is 2.4% (inactive).
For `COc1ccc(CN2CCN(c3ccccc3F)CC2)c(OC)c1` the same measures were 420 and 7.1% (inactive).
The corresponding values for `CCCNS(=O)(=O)c1ccc(OCC(=O)N2CCN(Cc3ccccc3)CC2)cc1` are 296 and -7.1% (inactive).
The corresponding values for `CC1(C)Cc2c(sc3c2C(=O)NC(c2cccnc2)N3)CO1` (stereo not given) are 328 and 6.5% (inactive).
On to `CC(=NCCCN1CCOCC1)c1c(O)n(-c2ccccc2C)c(=O)[nH]c1=O`, for which the cell count was 377 and the inhibition was 3.3% (inactive).
For `COc1ccc(CC[n+]2cc(/N=C(\C)[O-])on2)cc1OC` the same measures were 648 and -23.5% (inactive).
With `C=CCn1c(O)c(C(C)=Nc2ccc(N(CC)CC)cc2)c(=O)[nH]c1=O`, the cell count came out at 327 and the inhibition was 2.5% (inactive).
The corresponding values for `Cc1ccc(Cn2c(C)c3cnn(CC(=O)N4CCC5(CC4)OCCO5)c(=O)c3c2C)cc1` are 471 and -6.5% (inactive).
In the case of `COC(=O)c1cncn1C(C)c1ccccc1` (stereo not given), the inhibition was -3.4% (inactive) and the cell count was 671.
For `CCN(CC)CCN=Cc1c(O)n(CCC2=CCCCC2)c(=O)[nH]c1=O` the same measures were -6% (inactive) and 677.
The corresponding values for `CC1=C(C(=O)N2CCC3(CC2)OCCO3)C2(CCC(C)CC2)OC1=O` (stereo not given) are -25.5% (inactive) and 651.
For `CCN1CCN(Cc2cc(Br)cc(OC)c2O)CC1` the same measures were 3.6% (inactive) and 579.
Regarding `O=C(NC1(C(F)(F)F)Oc2ccc(Cl)cc2O1)N1CCC2(CC1)OCCO2` (stereo not given), the cell count is 676 and the inhibition is -22.3% (inactive).

Another assay in a line: inhibitors of mutant huntingtin aggregation, primary screen, imaging, exon1htt(103Q)mCFP cells, high-content imaging (AID 483).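 Further: compound exposure lasted 3 days before fixation.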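 On nuclei count: percent of the per-plate median nuclei count of sample wells.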 Conditions: exon1htt(103Q)mCFP cell line, aggregate imaging, at 2 µM; inhibition of aggregation: stronger effect = higher value; nuclei count: measured here: cell count, toxicity.
Turning to `c1ccc(C2CC3CC(c4ccco4)N2O3)cc1` (stereo not given), the nuclei count worked out at 108% and the inhibition of aggregation was 0% (inactive).
The corresponding values for `C(#CCN1CCOCC1)COCC#Cc1ccccc1` are 94.4% and 12.8% (inactive).
The corresponding values for `CN1CCN(c2c[nH]c(=O)[nH]c2=O)CC1` are 90.3% and -25.3% (inactive).
The corresponding values for `CC(C)CC12CN3CCN(CC(C3)/C1=N/O)C2` are 126% and -20% (inactive).
For `CCCCOc1ccc(CN2CCN(CCO)CC2)cc1`, the nuclei count amounted to 115% and the inhibition of aggregation was -4.6% (inactive).
The corresponding values for `CC(C)C(=O)c1cn(Cc2ccccc2C#N)c2ccccc12` are 72.7% and 11.4% (inactive).
The corresponding values for `Cc1ccc2nc(N3CCN(C)CC3)[nH]c2c1` are 87.6% and 5.5% (inactive).
The corresponding values for `COc1ccc(CC2C(=O)NC(=O)NC2=O)c(OC)c1` are 105% and -24.3% (inactive).
With `N#Cc1ccccc1Cn1cc(C(=O)C2CC2)c2ccccc21`, the nuclei count stood at 101% and the inhibition of aggregation was -0.9% (inactive).
The corresponding values for `CC(C)(C)C(O)C(Oc1ccc(Cl)cc1)n1cncn1` (stereo not given) are 93% and 5.1% (inactive).
The corresponding values for `O=C(CCCOc1ccc(Cl)cc1Cl)N1CCC2(CC1)OCCO2` are 114% and -14.9% (inactive).
For `COc1ccc(CCn2c(O)c(C=NCCCN(C)C)c(=O)[nH]c2=O)cc1OC` the same measures were 110% and 12.1% (inactive).
Take `COC(=O)CC1(Cc2ccccc2)C(=O)NC(=O)NC1=O`: the nuclei count turned out to be 78% and the inhibition of aggregation was 12.4% (inactive).
The corresponding values for `Cc1ccc(CC2C(=O)N(C)C(=O)N(C)C2=O)s1` are 109% and 2% (inactive).
The corresponding values for `Cc1oc2ccc(OC(=O)N(C)C)cc2c1C(=O)OC(C)C` are 99.7% and 1.1% (inactive).
For `CCn1nc(-c2ccccc2)nc2c(=O)n(C)c(=O)nc1-2` the same measures were 86% and -8.2% (inactive).
As for `O=c1[nH]c(=O)n(-c2ccc(F)cc2)c(O)c1C=Nc1ccccc1N1CCCC1`, the nuclei count amounted to 112% and the inhibition of aggregation is -4.4% (inactive).
For `O=C(c1sc2ccccc2c1Cl)N1CCC2(CC1)OCCO2` the same measures were 107% and -5.9% (inactive).
In the case of `CCn1c(C)c(C(=O)O)c2cc(OC)ccc21`, the inhibition of aggregation is 1.8% (inactive) and the nuclei count turned out to be 96.3%.
For `Cc1cc(C)c(C(=O)CN2CCOCC2)c(C)c1` the same measures were 7.9% (inactive) and 89.5%.
Take `COC(=NC1CCCC1)C(O)c1c[nH]c2ccccc12` (stereo not given): the nuclei count was found to be 88.5% and the inhibition of aggregation is 14% (inactive).
The corresponding values for `CN1C(=O)C(Cc2cccc3ccccc23)C(=O)N(C)C1=O` are 108% and -7.2% (inactive).
For `CCCCn1c(C)c(C(=O)OCC)c2c(CN3CCOCC3)c(O)ccc21` the same measures were 82.8% and -0.7% (inactive).
The corresponding values for `CN1C(=O)N(C)C(=O)C2(Cc3ccccc3N3CCOCC32)C1=O` (stereo not given) are 92.5% and -30.5% (inactive).
As to `CCOc1cccc(N2C(=O)CC(=O)NC2=O)c1`, the nuclei count was 109% and the inhibition of aggregation is -8.7% (inactive).
The corresponding values for `Nc1ccnn1C1CCNCC1` are 99.6% and 6.2% (inactive).
For `COc1ccc(CN2CCN(c3ccccc3F)CC2)c(OC)c1` the same measures were 109% and -8.1% (inactive).
The corresponding values for `CCCNS(=O)(=O)c1ccc(OCC(=O)N2CCN(Cc3ccccc3)CC2)cc1` are 115% and -5% (inactive).
Take `CC1(C)Cc2c(sc3c2C(=O)NC(c2cccnc2)N3)CO1` (stereo not given): the inhibition of aggregation is 6% (inactive) and the nuclei count turned out to be 98.3%.
As to `CC(=NCCCN1CCOCC1)c1c(O)n(-c2ccccc2C)c(=O)[nH]c1=O`, the inhibition of aggregation was -27.1% (inactive) and the nuclei count was found to be 107%.
The corresponding values for `COc1ccc(CC[n+]2cc(/N=C(\C)[O-])on2)cc1OC` are -6% (inactive) and 130%.
The corresponding values for `C=CCn1c(O)c(C(C)=Nc2ccc(N(CC)CC)cc2)c(=O)[nH]c1=O` are -15.3% (inactive) and 102%.
For `Cc1ccc(Cn2c(C)c3cnn(CC(=O)N4CCC5(CC4)OCCO5)c(=O)c3c2C)cc1` the same measures were -6.5% (inactive) and 110%.
Take `COC(=O)c1cncn1C(C)c1ccccc1` (stereo not given): the inhibition of aggregation is -10.9% (inactive) and the nuclei count was found to be 97.9%.
The corresponding values for `CCN(CC)CCN=Cc1c(O)n(CCC2=CCCCC2)c(=O)[nH]c1=O` are -1.5% (inactive) and 94.9%.
The corresponding values for `CC1=C(C(=O)N2CCC3(CC2)OCCO3)C2(CCC(C)CC2)OC1=O` (stereo not given) are 3.3% (inactive) and 104%.
The corresponding values for `CCN1CCN(Cc2cc(Br)cc(OC)c2O)CC1` are 20.4% (inactive) and 99.4%.
With `O=C(NC1(C(F)(F)F)Oc2ccc(Cl)cc2O1)N1CCC2(CC1)OCCO2` (stereo not given), the inhibition of aggregation is -18.5% (inactive) and the nuclei count stood at 114%.

(Values after PubChem BioAssay.)
